An excerpt weighted towards active compounds, which were near 18% of everything screened.
TDP1 cell noCPT – qHTS for Inhibitors of human tyrosyl-DNA phosphodiesterase 1 (TDP1): qHTS in cells in absence of CPT | DT40 Tdp1-/- hTDP1 cells, no CPT, ATP luminescence, 48 h | Potency, µM (titrated, usually from 46.2 µM), for the others: at the top dose activity change, negative = growth inhibition, most hits filed as inhibitors | 420,000 compounds, 15% hits | AID 686978, 2013; further: potency means the concentration at half of the fitted maximal effect; on the % scale 0 is the no-effect control and ±100 the full control effect; nearly all actives have a fitted effect of over 55% in size
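Growth kinetics read by CellTiter-Glo luminescence after ≥48 hr at 37 °C. Cells: DT40 Tdp1-/- stably carrying human TDP1, 400 per well, compound exposure in the absence of CPT (DMSO vehicle).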
TDP1 block – blocks human tyrosyl-DNA phosphodiesterase 1; Q9NUW8; recombinant TDP1, AlphaScreen DNA substrate cleavage; Potency, µM (series often up to 130 µM), inactives show at the highest dose activity change, negative = inhibition, most hits filed as inhibitors; 350,000 compounds, 0.28% hits; further: potency means the concentration at half of the fitted maximal effect; on the % scale 0 is the no-effect control and ±100 the full control effect; nearly all actives have a fitted effect of over 40% in size
Target sequence (Q9NUW8 whole entry, looked up): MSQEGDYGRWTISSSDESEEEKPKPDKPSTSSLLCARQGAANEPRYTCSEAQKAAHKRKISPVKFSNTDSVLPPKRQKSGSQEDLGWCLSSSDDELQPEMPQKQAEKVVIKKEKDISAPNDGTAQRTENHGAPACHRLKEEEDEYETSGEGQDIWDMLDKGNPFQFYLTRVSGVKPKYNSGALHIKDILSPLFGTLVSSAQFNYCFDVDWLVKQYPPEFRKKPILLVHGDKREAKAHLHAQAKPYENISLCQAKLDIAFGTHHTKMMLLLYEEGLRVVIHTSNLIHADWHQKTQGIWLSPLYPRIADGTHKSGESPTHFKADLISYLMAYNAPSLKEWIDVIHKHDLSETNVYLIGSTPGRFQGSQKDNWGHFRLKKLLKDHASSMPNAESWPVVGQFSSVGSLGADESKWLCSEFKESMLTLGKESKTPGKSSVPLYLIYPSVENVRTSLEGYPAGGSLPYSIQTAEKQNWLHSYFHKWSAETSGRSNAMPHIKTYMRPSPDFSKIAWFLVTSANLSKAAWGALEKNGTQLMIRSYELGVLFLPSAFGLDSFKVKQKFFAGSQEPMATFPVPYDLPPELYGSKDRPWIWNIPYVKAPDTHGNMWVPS
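E. coli-derived human Tdp1, 1 nM final. Cpd preinc 15 min RT; substrate 15 nM final, 5 min RT; AS bead mix 10 ug/ml final, 10 min RT. Signal loss = tyrosine-FITC cleavage. No-enzyme wells = max signal.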
IL1B secr inh – blocks inflammasome-driven IL-1 beta release. THP-1 LPS/ATP IL-1B secretion, AlphaLISA, 16 h; hits give low values. activity change, % at 57.5 µM. 360,000 compounds, 4.7% hits; in the data active means activity change below about -50%; inconclusive means mostly about -30% to -49%; further: on the % scale 0 is the no-effect control and ±100 the full control effect
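THP-1 cells pretreated 1 hr with compounds (up to 57.5 uM final), then stimulated with LPS (250 ng/mL final) plus ATP (1.25 mM final); secreted IL-1B measured by AlphaLISA after 16 hr, decreased signal indicating inhibition.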
HepG2 viability – kills HepG2 cells in TGF-b inhibitor counter-screen | HepG2 CAGA-GFP viability, ATP luminescence, 18 h | Potency, µM (series often up to 46.1 µM), inactives show at the highest dose activity change, negative = cytotoxicity, most hits filed as cytotoxic | 410,000 compounds, 0.76% hits | AID 588856; further: potency means the concentration at half of the fitted maximal effect
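HepG2 CAGA-GFP cells (1000/well, DMEM with 1% FBS) received compound, then TGF-beta at 500 pg/mL final, and were incubated 18 hours at 37 degrees C. Viability was read by CellTiter-Glo luminescence. Media-only wells were set as complete cell-killing and DMSO as no toxicity.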
TGFb SMAD3 inh – TGF-b pathway inhibition; 410,000 compounds, 1.2% hits; Potency, µM (series often up to 46.1 µM), without a hit: at the highest dose activity, negative = inhibition, hits mostly inhibitors; HepG2 CAGA-GFP TGF-b/SMAD3 reporter, GFP fluorescence, 18 h; TGF-beta stimulated, 500 pg/mL final; AID 588855; further: potency means the concentration at half of the fitted maximal effect; on the % scale 0 is the no-effect control and ±100 the full control effect; nearly all actives have a fitted effect of over 65% in size
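Inhibition was scored as loss of TGF-beta-induced (500 pg/mL final, 18 hours, 37 degrees C) GFP in HEPG2 cells carrying a CAGA-GFP reporter, in DMEM with 1% FBS. Well GFP was summed per cell; Activity was normalised to unstimulated and stimulated DMSO wells, then concentration-response fitting.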
TDP1 cell CPT – DT40-hTDP1 cell growth loss with CPT; AID 686979; Potency, µM (doses to about 46.2 µM), without a hit: at the highest dose activity change, negative = growth inhibition, most hits filed as inhibitors; chicken DT40 Tdp1-/-;hTDP1 cells + 20 nM CPT, ATP luminescence, 48 h; 420,000 compounds, 12% hits; further: potency means the concentration at half of the fitted maximal effect; on the % scale 0 is the no-effect control and ±100 the full control effect; nearly all actives have a fitted effect of over 55% in size
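Cell growth measured by CellTiter-Glo luminescence after a minimum 48 h, 37 C compound exposure with 20 nM CPT in Tdp1-knockout DT40 cells stably expressing hTDP1, seeded 400/well; qHTS titration format.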
* = called active by the depositor; i = inactive; ? = inconclusive; . = not tested or not shown; ! = a repeat was not active; [ ] = dose if it differs, or a comment. Unless noted, the call rests on the fitted dose curve; in most records, active means well fitted curve in the direction sought with a large enough effect; inconclusive means small, poorly fitted or top-dose-only effect, or another doubt; inactive means no such curve, though single readings can be large; an effect the other way counts as inactive or inconclusive.

SMILES | TDP1 cell noCPT | TDP1 block | IL1B secr inh | HepG2 viability | TGFb SMAD3 inh | TDP1 cell CPT
CCN(CC)CCNC(=O)c1ccc2c(c1)NC(=O)C(CS(=O)(=O)Cc1cccc(Br)c1)N2 (configuration not stated) | -1% | 5% | . | 9% | -24% | ?
O=S1(=O)N=C(Oc2ccccc2-c2ccccc2)c2ccccc21 | . | 2% | . | . | . | .
CCCC(=O)N1CCC1(C)C(=O)NS(=O)(=O)c1cccs1 (configuration not stated) | 0% | . | 0 | -13% | -11% | 6%
Cc1ccc(S(=O)(=O)NC(=O)Nc2ccc(Cl)cn2)cc1 | -5% | 0% | -9 | -19% | 5% | 5%
CN(C)/C=C/C(=O)c1cccc(C(F)(F)F)c1 | -13% | -4% | -25 | 0% | -18% | 1%
CCc1noc(C)c1C(=O)N1CCCSC1=Nc1ccccc1C(C)C | ? | -6% | -1 | 2% | -4% | -24%
Fc1ccc(-c2nc3ccc(Br)cn3c2Cc2cccc(F)c2)cc1 | ? | . | 36 | -33% | 13µM* | -30%
CC(C)(C)c1cc(N2CCOCC2)n2ncc(-c3ccc(Cl)cc3)c2n1 | 13µM* | . | -1 | 6% | 0% | ?
COc1cc2c(NC3CCN(C(C)C)CC3)nc(N3CCCN(C)CC3)nc2cc1OCCCN1CCCC1 | 3.5µM* | . | . | 1% | ? | 5µM*
O=C(c1cccc(F)c1)N1CCC2(CC1)CCN(c1ncccn1)CC2 | 18µM* | . | . | . | . | ?
COc1ccc(-c2cccc(NS(=O)(=O)c3ccc([N+](=O)[O-])cc3)c2)nn1 | ? | 1% | 10 | 2% | ? | ?
COc1ccc(/C=C/C(=O)Nc2cc(C)nn2-c2nc3ccccc3[nH]2)cc1 | 18µM* | 8% | -6 | -24% | 0% | ?
COC(=O)C[C@@H]1CC[C@H](NS(=O)(=O)c2ccccc2F)[C@@H](CO)O1 | 15% | . | 1 | . | . | 5%
NC/C=C/C(=O)O | -12% | 9%[56.1 µM] | . | . | . | 8%
O=C(O)Cc1ccc(NC(=O)C2CC=CCC2C(=O)O)cc1 (configuration not stated) | . | 45µM* | . | . | . | .
COc1ccc(/C=C(/C(=O)NCc2ccccc2)c2ccccc2)cc1 | 21µM* | -5% | -8 | -7% | ? | ?
C=CCN([C@@H](CC(C)C)C(=O)OC)S(=O)(=O)N(CC=C)[C@@H](CC(C)C)C(=O)OC | 18µM* | -8% | 36 | -33% | ? | ?
Cc1cc(CN2CCCC(C(=O)Nc3cccc(-n4cccn4)c3)C2)cc(C)c1O (configuration not stated) | ? | 2% | 0 | -28% | -3% | 16µM*
Cc1c(C(=O)NCCCc2ccncc2)cnn1-c1ncc2c(n1)-c1ccccc1CC2 | ? | . | . | . | . | -5%[9.04 µM]
Cc1nc2ccc(N)cc2c(=O)n1Cc1ccc(Cl)cc1 | -29% | 1% | 0 | -18% | -5% | -14%
COc1ccccc1CNS(=O)(=O)c1ccc2c(c1)CCCN2C(C)=O | -25% | 0% | 43 | -15% | 2% | -2%
COc1ccc(-c2ccc(C3C4C=CCCC4(C)C(=O)N3Cc3ccccc3)c(F)c2)cc1 (configuration not stated) | . | 3% | . | -4% | -11% | .
CCc1nc(Nc2cc(OC)ccc2OC)c2oc3ccccc3c2n1 | ? | . | 10 | -3% | 23% | ?
CC(=O)NNc1nc(-c2ccccc2)cs1 | ? | 5% | 42 | 2% | 2% | 21µM*
O=C1C(c2ccccc2)=NCCN1C(c1ccc(F)cc1)c1nc2ccccc2[nH]1 (configuration not stated) | -15% | . | 11 | 11% | -15% | ?
SMILES | TDP1 cell noCPT | TDP1 block | IL1B secr inh | HepG2 viability | TGFb SMAD3 inh | TDP1 cell CPT
CCOc1ccc2nc(NC(=O)CSC3=NCCS3)sc2c1 | ? | 0% | -92* | -21% | -1% | 23µM*
O=C(NCC1CCCCC1)c1ccc2nc([C@@H]3O[C@H](CO)[C@H](O)[C@H](O)[C@H]3O)[nH]c2c1 | 22% | . | -3 | 8% | 12% | 10%
CCCNC(=O)C(Cc1ccc(Cl)cc1)NC(=O)c1ccc(-c2ccccc2)cc1 (configuration not stated) | 6.5µM* | 0% | -7 | 2% | 1% | 8.2µM*
COC(=O)CC1Oc2ccc(Cl)cc2-n2cc(-c3ccc(F)cc3)nc21 (configuration not stated) | -18% | -1% | . | 1% | ? | -14%
Cc1cc([N+](=O)[O-])ccc1NC(=O)CCC(=O)N1CCCC1 | 20% | 4%[56.1 µM] | 30 | 6% | -4% | -2%
Cc1ccccc1NC1c2ccccc2C(=O)N1Cc1ccco1 (configuration not stated) | -30% | 5% | 25 | -32% | -18% | -8%
COc1cc(NC(=O)C2=C(N3CCOCC3)/C(=C\c3ccc(N(C)C)cc3)CCC2)cc(OC)c1OC | 2.9µM* | 7% | 0 | -37% | ? | 7.3µM*
CCCCN(C)S(=O)(=O)c1cc2c(cc1Br)CCN2C(=O)C1CC1 | 3.7µM* | . | 1 | 1% | -2% | 4.1µM*
CCC(=O)Nc1ccc(C(=O)NNC(=O)c2cccc(C)c2)cc1 | 6% | . | 20 | -3% | -16% | 6%
CCOC(=O)c1c(C)c(C(=O)N2CCN(c3ccc(F)cc3)CC2)c(C)n1C | ? | 5% | 6 | -28% | -29% | ?
CCOc1ccccc1NC(=O)C(c1ccccc1)N1Cc2ccccc2C1=O (configuration not stated) | ? | 1% | . | -24% | -12% | ?
O=C(Nc1ccccc1)[C@@H]1CC=C[C@@H]2CCN(Cc3ccccc3)C(=O)[C@@H]21 | 22µM*! | . | -7 | 1% | -5% | ?
Cc1cc(NC(=O)CCCn2nc(C)c([N+](=O)[O-])c2C)no1 | -11% | 2% | 26 | 16% | 3% | 9%
CCC(=O)c1cn(CC(=O)Nc2ccc(OC)cc2)c2ccccc12 | ? | . | 4 | -37% | -22% | -14%
Cc1cc(C(=O)c2ccccc2)c(NC(=O)CCl)s1 | 23µM* | 5% | -100* | -12% | -12% | 9.2µM*
CC(C)CC(=O)Nc1nc(-c2ccc(S(=O)(=O)N3CCOCC3)cc2)cs1 | 16µM* | -12% | i | -20% | -9% | 13µM*

Source: PubChem BioAssay
